This is an account of results in PubChem BioAssay AID1851 (National Center for Advancing Translational Sciences (NCATS), 2009).

The whole screen tested about 16,000 compounds, of which about 5,800 (36%) were called active. Not shown: some 23% with an inconclusive outcome. Calls come from the whole dose curve; as a rule, active = well fitted curve in the direction sought with a large enough effect; inconclusive = small, poorly fitted or top-dose-only effect, or effect the other way; inactive = no such curve, though single readings can be large or run the other way. The list shows a part of the results.
% is set by controls: 0 for no effect and ±100 for the full control effect.

Sequence of Cytochrome P450 2C19 (Homo sapiens) (P33261 whole entry, looked up): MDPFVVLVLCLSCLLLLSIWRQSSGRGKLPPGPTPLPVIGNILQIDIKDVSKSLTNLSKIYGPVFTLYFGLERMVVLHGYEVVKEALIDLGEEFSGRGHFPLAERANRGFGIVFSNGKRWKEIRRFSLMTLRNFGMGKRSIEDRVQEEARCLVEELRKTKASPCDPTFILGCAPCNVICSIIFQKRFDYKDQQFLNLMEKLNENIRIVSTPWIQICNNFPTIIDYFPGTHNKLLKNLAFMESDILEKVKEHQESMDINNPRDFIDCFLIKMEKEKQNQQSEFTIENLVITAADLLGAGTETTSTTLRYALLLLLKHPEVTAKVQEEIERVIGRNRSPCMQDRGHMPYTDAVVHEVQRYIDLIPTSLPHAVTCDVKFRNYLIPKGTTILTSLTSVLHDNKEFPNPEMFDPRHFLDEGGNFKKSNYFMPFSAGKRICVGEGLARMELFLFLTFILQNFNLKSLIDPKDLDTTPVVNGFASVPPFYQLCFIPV

The target in this assay is Cytochrome P450 2C19 (Homo sapiens) (UniProt P33261). The experiment in a line: Cytochrome panel assay with activity outcomes. The following applies: recombinant CYP, pro-luciferin dealkylation, luminescence, p450-cyp2c19; series mostly up to 57.1 µM; activity, negative = inhibition: at the top concentration. As for the experimental part:
The P450 gene superfamily is involved in the metabolism and clearance of xenobiotics. This assay used various human CYP P450 isozymes to measure the dealkylation of various pro-luciferin substrates to luciferin. The luciferin is then measured by luminescence after the addition of a luciferase detection reagent. Pro-luciferin substrate concentration in the assay was equal to its KM for its CYP P450 isozyme. Inhibitors and some substrates limit the production of luciferin, and decrease measured luminescence.
NCGC Assay Protocol Summary:
1, Reagent, 2 uL, Isozyme and Pro-Luciferin
2, Library compounds, 23 nl, 40 uM to 0.24 nM dilution series
3, Controls, 23 nl, Isozyme specific inhibitor
4, Reagent, 2 uL, NADPH regeneration solution
5, Incubation time, 60 min, Isozyme specific temperature
6, Reagent, 4ul, Detection reagent
7, Incubation time, 20 min, Isozyme specific temperature
8, Detection, 1 sec, ViewLux luminescent read
The luciferase-based P450-GloTM Screening Systems were obtained from Promega (Madison, WI) for CYP 1A2 (V9770), CYP 2C9 (V9790), CYP2 C19 (V9880), CYP 2D6 (V9890), and CYP 3A4 Luciferin-PPXE (V9910) and were adapted for 1,536-well microplates and an automated protocol. The control compounds furafylline for 1A2 (F124), sulfaphenazole for CYP 2C9 (S0758), ketoconazole for CYP 2C19 (K1003), quinidine for 2D6 (Q3625), and ketoconazole for 3A4 (K1003) were purchased from Sigma Aldrich (St. Louis, MO). Recombinant P450 enzymes were obtained from baculovirus constructs expressed in insect cells (BD/Gentest).
Medium-binding white solid Kalypsys plates used. Mixtures kept on ice. 1A2: 10 nM 1A2, 100 uM Luc-ME, 100 mM KPO4; 2C9: 10 nM 2C9, 100 uM Luc-H, 25 mM KPO4; 2C19: 5 nM 2C19, 10 uM Luc-H EGE, 50 mM KPO4; 2D6: 5 nM 2D6, 30 uM Luc-ME EGE, 100 mM KPO4; 3A4: 10 nM, 25 uM Luc-PPXE. All amounts are reflected in their final concentration, working concentration is 2x.
NADPH regeneration solution: 1.3 mM NADP+, 3.3 mM glucose-6-phosphate, 3.3 mM MgCl2, 0.4 U/mL glucose-6-phosphate dehydrogenase for all isozymes, 200 mM KPO4 for 3A4. Mixture prepared at RT but kept on ice during automated run.
RT incubation in auxilliary plate hotel for 1A2, 2D6, and 3A4; 37C for 2C9 and 2C19.
Keywords: P450, CYP1A2, CYP2C19, CYP2C9, CYP2D6, CYP3A4, Luciferase, MLSMR, MLSCN, NIH Roadmap, qHTS, NCGC
With `COc1cc2c(cc1OC)[C@@H]1C(=O)c3ccc4c(c3O[C@@H]1CO2)C=CC(C)(C)O4`, the AC50 was 5010 nM (active).
`Ic1ccccc1CN[C@@H]1C2CCN(CC2)[C@H]1C(c1ccccc1)c1ccccc1`: the “activity, negative = inhibition” value is -32.5% (inactive).
Consider `N[C@@H](Cc1ccccc1)P(=O)(O)O`, for which the activity, negative = inhibition was -2.53% [at 11.4 µM] (inactive).
As for `CO[C@H]1[C@H](O)[C@H](O[C@@H]2[C@H](Oc3cccc4c(O)c5c(=O)oc6ccc(C)c7c(=O)oc(c34)c5c67)O[C@@H](C)[C@H](O)[C@H]2O)O[C@@H](C)[C@@H]1O`, the activity, negative = inhibition was 22.4% [at 11.4 µM] (inactive).
As for `NS(=O)(=O)C[C-]1C=C[CH]([Sb-]([Cl])([Cl])([Cl])([Cl])[Cl])C=C1.c1ccncc1` (stereo unspecified), the activity, negative = inhibition was 12.8% [at 11.4 µM] (inactive).
For the molecule `CC1=NN(c2ccc(S(=O)(=O)O)cc2C)C(=[OH+])[C@H]1N=Nc1cc(S(=O)(=O)O)ccc1C(=O)O.O.[Cr]`, the “activity, negative = inhibition” value was 33.2% [at 11.4 µM] (inactive).
Turning to `CNC(=O)OCC[N+](C)(C)C`, the “activity, negative = inhibition” value was 20.4% (inactive).
Turning to `C[C@H](Br)CN(C[C@H](C)Br)c1ccc2c(c1)Cc1ccccc1-2`, the concentration at half-maximal activity (AC50) was 2510 nM (active).
As to `c1ccc2c(N3CCNCC3)cccc2c1`, the “activity, negative = inhibition” value is 41% (inactive).
As to `CN1C(=O)c2ccccc2Sc2ccc(C(=O)N3CCC4(CC3)OCCO4)cc21`, the “activity, negative = inhibition” value is -9.78% (inactive).
As to `CCc1ccc(CCN2CCCCC2)nc1`, the activity, negative = inhibition is -27.8% [at 11.4 µM] (inactive).
As to `CC(=Nc1c(C)n(C)n(-c2ccccc2)c1=O)c1c(O)n(Cc2ccccc2)c(=O)[nH]c1=O`, the “activity, negative = inhibition” value was -15.7% (inactive).
With `CCCN1CCO[C@@H]2c3cc(O)ccc3OC[C@@H]21`, the AC50 is 10000 nM (active).
With `CC(=O)O[C@H]1CC[C@@]2(C)[C@@H](CC[C@H]3[C@H]2CC(=O)[C@@]2(C)[C@@H]3C[C@H]3CC(C)=CC(=O)[C@H]32)C1`, the activity, negative = inhibition is -7.79% [at 11.4 µM] (inactive).
`CCCC(CCC)C(=O)O`: the “activity, negative = inhibition” value was -0.0295% (inactive).
Take `Cc1nc2ccccc2c(=O)n1-n1cnnc1`: the “activity, negative = inhibition” value was -6.22% (inactive).
On to `CC(C)(C)C(=O)CP(=O)(O)O`, for which the “activity, negative = inhibition” value was 34.5% [at 11.4 µM] (inactive).
`N=C(N)n1cc(/C=N\N=C(N)N)cn1`: the activity, negative = inhibition was 16.3% [at 11.4 µM] (inactive).
Still for that read-out and setting: in the case of `c1ccc(N2CC3(CCNCC3)C2)cc1` it was -41.3% (inactive).
On the same count and under the same terms, in the case of `NCCc1c[nH]c2ccccc12` it was -13.2% (inactive); in that of `COCC(=O)N1CCC2(CCCN(Cc3ccncc3)C2)CC1`, -34.1% (inactive); in that of `O=[As](O)(O)c1ccc(NCc2ccccc2)cc1`, 1.27% [at 11.4 µM] (inactive).
In the case of `CN(N=O)C(=O)N[C@H]1C(O)OC(CO)[C@@H](O)[C@H]1O` (stereo partly specified), the AC50 is 7940 nM (active).
`N#CCCN`: the “activity, negative = inhibition” value is 18.2% (inactive).
Regarding `O=P(Nc1ccccc1)(Nc1ccccc1)Oc1cccc(Cl)c1`, the AC50 is 5010 nM (active).
Turning to `CN(C)CCOC(=O)COc1ccc(Cl)cc1`, the “activity, negative = inhibition” value was 30.2% (inactive).
For `CC1CN=C(Nc2cccc3ccccc23)S1` (stereo unspecified), the half-maximal activity concentration (AC50) is 3980 nM (active).
Consider `CN1C(=O)C(=Cc2ccc(N3CCCCCC3)o2)C(=O)N(C)C1=S`, for which the AC50 is 2240 nM (active).
As to `CN1C(=O)C(=Cc2ccccc2Oc2ccc(Cl)c(F)c2)C(=O)N(C)C1=O`, the AC50 was 3550 nM (active).
In the case of `Cc1nnc2ccc(-c3cccc(C(F)(F)F)c3)nn12`, the “activity, negative = inhibition” value is 36.3% (inactive).
Consider `NNC(N)=O`, for which the “activity, negative = inhibition” value was 27.4% (inactive).
Take `c1ccc2c(c1)Sc1ccccc1N2C[C@H]1CN2CCC1CC2`: the activity, negative = inhibition was 38.1% [at 11.4 µM] (inactive).
Regarding `N[C@@H](Cn1oc(=O)[nH]c1=O)C(=O)O`, the “activity, negative = inhibition” value was -33.9% (inactive).
With `C=C1[C@@H]2C[C@@]3([C@H]1O)[C@H]1C[C@@H]4[C@@]5(C)CC[C@H](O)[C@]4([C@H]1N(CC)C5)[C@H]3C[C@H]2O`, the “activity, negative = inhibition” value is 3.61% [at 25.6 µM] (inactive).
Take `O=C(O)/C=C\c1ccc[c]([Sb](=[O])([OH])[OH])c1`: the activity, negative = inhibition was -11.2% [at 11.4 µM] (inactive).
Take `C[N+]12CCC(CC1)[C@@H](OC(=O)C(O)(c1ccccc1)c1ccccc1)C2`: the activity, negative = inhibition was -15.4% [at 25.6 µM] (inactive).
Consider `NP(N)(=O)NC(=O)c1ccc(F)cc1`, for which the “activity, negative = inhibition” value was 3.06% (inactive).
For `Nc1ncnc2c1ncn2[C@@H]1O[C@@H](COP(=O)(O)CP(=O)(O)OP(=O)(O)O)[C@H](O)[C@@H]1O`, the “activity, negative = inhibition” value is 0.925% (inactive).
On to `C[C@H]1CC[C@@]2(NC1)O[C@@H]1C[C@@H]3[C@@H]4CC=C5C[C@@H](O)CC[C@]5(C)[C@@H]4CC[C@]3(C)[C@H]1[C@@H]2C`, for which the activity, negative = inhibition is 15.9% [at 11.4 µM] (inactive).
Turning to `COCCCn1c(N)c(C(=O)Nc2sc3c(c2C(=O)OC)CCCC3)c2nc3ccccc3nc21`, the AC50 is 3550 nM (active).
Take `CC(C)CN1CCC2(CC1)CCN(S(C)(=O)=O)CC2`: the “activity, negative = inhibition” value was 38.1% (inactive).
Take `COc1cc2c3cc1Oc1c(O)c(OC)cc4c1[C@@H](Cc1ccc(cc1)Oc1cc(ccc1O)C[C@H]3N(C)CC2)N(C)CC4`: the “activity, negative = inhibition” value is -11% [at 11.4 µM] (inactive).
For `COc1ccccc1CC1C(=O)C2CCN1CC2` (stereo unspecified), the “activity, negative = inhibition” value was -29.3% (inactive).
Consider `CN(C)CS/C(N)=N/[C@H](O)C(Cl)(Cl)Cl`, for which the activity, negative = inhibition was -3.05% [at 11.4 µM] (inactive).
As to `O=[N+]([O-])c1ccc(S(=O)(=O)Cc2ccccc2)c([N+](=O)[O-])c1`, the AC50 was 2000 nM (active).
In the case of `C[N+]1(C)C2CC[C@H]1CC(OC(=O)[C@@H](CO)c1ccccc1)C2` (stereo partly specified), the activity, negative = inhibition is 14.6% [at 11.4 µM] (inactive).
